Compounds with a hit are over-represented: about 11% of the library has one in this group of screens.
Tau fluor cs: counter-screen for tau fibril formation inhibitors | tau K18 P301L Alexa594 fluorescence, heparin fibrillization | Potency, µM (series often up to 57.7 µM), without a hit: top-dose activity change, negative = decrease | AID 1463 | 0.93% of 280,000 active; note: potency is the fitted concentration of half-maximal effect; nearly all actives have a fitted effect of over 55% in size
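Human K18 P301L tau (15 uM unlabeled plus 0.24 uM Alexa 594-labeled, final) in 100 mM sodium acetate pH 7 was mixed with compound and 20 uM heparin and incubated 6 hr at 37 C.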
Tau fibril FP: blocks human tau fibril formation measured by polarization; P10636; K18 P301L tau heparin fibrillization, Alexa594 FP, 6 h; Potency, µM (titrated, usually from 57.7 µM), inactives show at the highest dose activity, negative = inhibition, hits mostly inhibitors; 0.39% of 280,000 active; note: potency is the fitted concentration of half-maximal effect; nearly all actives have a fitted effect of over 55% in size
Target sequence (P10636 561-689 P618L limits assumed): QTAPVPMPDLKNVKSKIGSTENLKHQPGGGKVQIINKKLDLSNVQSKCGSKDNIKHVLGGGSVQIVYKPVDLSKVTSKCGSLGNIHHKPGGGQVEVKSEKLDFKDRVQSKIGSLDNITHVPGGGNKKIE
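Human tau K18 […] P301L fragment, 15 uM unlabeled plus 0.24 uM Alexa 594-labeled tau (final), with compound and 20 uM heparin in 100 mM sodium acetate pH 7; 6 hr at 37 C, then Alexa 594 FP read.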
Tau fibril ThT: inhibitors of human tau fibril formation, thioflavin T binding. P10636. recombinant tau K18 P301L, heparin-induced fibrillization, ThT fluorescence. Potency, µM (doses to about 57.4 µM), for the others: at the highest dose activity, negative = inhibition, most hits filed as inhibitors. 2.1% of 270,000 active. AID 1460; note: potency is the fitted concentration of half-maximal effect; nearly all actives have a fitted effect of over 55% in size
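Fibril formation assay: tau K18 P301L at 15 uM with trace Alexa 594 label, heparin inducer 20 uM, pH 7 sodium acetate buffer, 37 C for 6 hr; endpoint ThT signal.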
G9a inh: inhibitors of human histone lysine methyltransferase G9a; Q96KQ7; 8.8% of 350,000 active; G9a H3K9 monomethylation, AlphaScreen, 2 h; Potency, µM (series often up to 102 µM), inactives show at the highest dose activity, negative = inhibition, actives largely listed as inhibitors; note: potency is the fitted concentration of half-maximal effect; nearly all actives have a fitted effect of over 75% in size
Target sequence (Q96KQ7 913-1193 limits assumed): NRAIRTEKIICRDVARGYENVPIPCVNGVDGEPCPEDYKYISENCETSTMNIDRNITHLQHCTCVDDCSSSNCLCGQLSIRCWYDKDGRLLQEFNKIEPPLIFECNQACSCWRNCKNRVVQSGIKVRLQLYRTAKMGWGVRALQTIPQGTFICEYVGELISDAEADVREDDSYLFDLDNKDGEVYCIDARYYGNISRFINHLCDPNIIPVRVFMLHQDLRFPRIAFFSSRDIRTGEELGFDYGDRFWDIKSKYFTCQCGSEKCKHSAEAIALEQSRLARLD
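Methyltransferase reactions run at room temperature for 2 h (20 nM enzyme, 500 nM biotin-H3K9 peptide, 20 uM SAM) after a 15 min compound preincubation; product detected by AlphaScreen beads and anti-H3K9me1 antibody.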
FBPA coupling cs: counter-screen for Giardia aldolase inhibitors: coupling enzyme system | AID 2472 | 0.67% of 290,000 active | coupling enzyme system counterscreen, AmpLite Red fluorescence | activity change, negative = inhibition, % at 58.2 µM, hits read low; in the data active = activity change below about -30%
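Coupling enzymes only (glyceraldehyde-3-phosphate) + compound, at 57.5 uM final, 10 min RT; add substrate/coupling/AmpLite Red mix, 20 min RT; fluorescence ex 525/em 598 nm. Actives flag coupling-system interference.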
Sfp inh: blocks B. subtilis Sfp PPTase activity | Q9F4F7 | Biochemical Sfp PPTase activity, qHTS | Potency, µM, for the others: largest response in the series, negative = inhibition, most hits filed as inhibitors | 3.5% of 310,000 active;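 note: the enzyme is Sfp with the accession as filed and its product quenches rhodamine fluorescence; potency is the fitted concentration of half-maximal effect; 0% = enzyme reaction without inhibitor and -100% = no enzyme wells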
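Reaction rates are the 30-min fluorescence difference (ex 525, em 598 nm) in wells containing 15 nM Sfp, 5 uM rhodamine-CoA and 12.5 uM BHQ-2-YbbR at pH 7.6 with 10 mM MgCl2.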
Starred values were filed as active, the others as inactive; ? = inconclusive; · = no result shown; ! = not active in a repeat; [ ] = another dose, or the depositor's remark. Unless noted, calls come from the whole dose curve; as a rule, active = well fitted curve in the direction sought with a large enough effect; inconclusive = small, poorly fitted or top-dose-only effect, or another doubt; inactive = no such curve, though single readings can be large; an effect the other way counts as inactive or inconclusive. Unless noted, % is set by controls: 0 for no effect and ±100 for the full control effect.

SMILES	Tau fluor cs	Tau fibril FP	Tau fibril ThT	G9a inh	FBPA coupling cs	Sfp inh
CCCCn1c(N)c(N(CC(C)C)C(=O)Cn2c(=O)cnc3ccccc32)c(=O)[nH]c1=O	·	·	·	45µM*	·	·
O=C1C(=O)c2ccccc2C(O)=C1c1cccc([N+](=O)[O-])c1	-19%	-9%	?	56µM*	-13	16%
Cc1cc(=O)[nH]c(NN=C(CC(C)C)CC(C)C)n1	-8%	-10%	-13%	?	1	56µM*
CNC(=S)Nc1sc2c(c1C(=O)OC)CCC2	-13%	?	-14%	16µM*	5	24%
O=C(Nc1ccccc1)Nc1ccccc1Br	-10%	-8%	1%	5%	-5	10%
O=C(CSc1nnc(-c2ccccc2)n1Cc1ccco1)NCc1ccc2c(c1)OCO2	-17%	-3%	-9%	45µM*	-5	?
CC(=O)OC[C@H]1O[C@@H](O/N=C/[C@@H](C)[C@H](OCc2ccccc2)C(C)C)[C@H](OC(C)=O)[C@@H](OC(C)=O)[C@@H]1OC(C)=O	-5%	-1%	1%	50µM*	-1	1%
O=C(CCCCn1c(=O)c2ccccc2n(Cc2ccccc2F)c1=O)NCc1ccccc1Cl	-10%	-12%	-2%	0%[59 µM]	·	·
Cc1ccc2nc(N3C(=O)C(O)=C(C(=O)c4ccco4)C3c3cccs3)sc2c1 (stereo not given)	-16%	-14%	?	25µM*	-1	?
O=C1CN(C(=O)c2ccccc2Cl)c2ccccc2N1	·	·	·	4%	-10	16%
CCOc1ccc(NC(=O)N2CCN(C(=O)c3ccco3)CC2)cc1	·	·	·	55%	·	12%
COCCN(CCOC)Cc1c(O)ccc2c1O/C(=C\c1ccc(C)o1)C2=O	·	·	·	1µM*	-15	2.8µM*
C=CCn1c(-c2csc(-c3ccc(Cl)cc3)n2)n[nH]c1=S	-13%	-6%	?	?	1	0%
CC1(C)Cc2c(sc3nc(=S)[nH]c(N)c23)CO1	·	·	·	·	-3	25µM*
Cc1ccc(C(=O)Nc2sc(C)c(-c3ccccc3)c2C(N)=O)cc1[N+](=O)[O-]	-19%	-11%	-6%	40µM*	-7	45µM*
O=C(O)c1cccc(-c2ccc(/C=C3/SC(=Nc4ccccc4)N(Cc4cccnc4)C3=O)o2)c1	·	·	·	32µM*	6	50µM*
CC(C)Cn1c(N)c(C(=O)CSc2nc3ncc(Cl)cc3[nH]2)c(=O)n(C)c1=O	·	·	·	28µM*	·	·
Cc1cc2cc(CNC(=O)c3ccc(Br)o3)ccc2n1C	-6%	-9%	?	-110%[59 µM]	-24	28µM*
NC/C=C\C(=O)O	0%	1%	-4%	13µM*!	1	11%
CN1C(=O)NC(c2ccccc2)C2=C1CN(c1cccc(C(F)(F)F)c1)C2=O (stereo not given)	-7%	-8%	-7%	50µM*	-1	-9%
Cc1cn(CCC(=O)Nc2ccccc2N2CCOCC2)c2ccccc12	?	1%	-13%	-15%	-1	-4%
CC(=O)Nc1ccc(N=Cc2c(O)c3ccccc3oc2=O)cc1	·	·	·	10%	0	-2%
CCCCNC(=O)CCCn1c(=O)c2ccccc2n(CC(=O)Nc2ccccc2OCC)c1=O	-6%	-2%	0%	8%[59 µM]	·	·
CCc1ccc(NC(=O)Cn2c(=O)n(CCCC(=O)NCc3ccccc3OC)c(=O)c3ccccc32)cc1	-8%	?	5%	12%[59 µM]	·	·
CCOC(=O)c1cc(-c2ccc(/C=C3/C(=O)N(c4ccc(C(=O)O)cc4)N=C3C)o2)ccc1Cl	·	·	·	7.1µM*	1	-4%
SMILES	Tau fluor cs	Tau fibril FP	Tau fibril ThT	G9a inh	FBPA coupling cs	Sfp inh
CC(C)N(Cc1ccccc1)C(=O)CCS(=O)(=O)c1cc2c(cc1Cl)NC(=O)CO2	-7%	-8%	-7%	19%[59 µM]	·	·
O=C(O)CC/C(=C\c1ccc(Cl)c([N+](=O)[O-])c1)c1nc2ccccc2s1	10%	9%	12%	-48%	11	-14%
CC/C=C\CC[C@H](OC(=O)c1ccc(Br)cc1)C1=CCCCC1=O	-3%[11.6 µM]	-6%[11.6 µM]	-7%[11.5 µM]	·	0	18%
O=C(O)C(c1ccccc1)N1C(=O)/C(=C\c2ccc(-c3ccc(Br)cc3)o2)SC1=S (stereo not given)	·	·	·	40µM*	2	-23%
COC(=O)C1=C(C(=O)OC)C2(OC1c1ccccc1C)C(=O)c1ccccc1C2=O (stereo not given)	-3%	-17%	-14%	14µM*	-2	-29%
COc1ccc(N2CCN(C(c3ccco3)c3sc4nc(C)nn4c3O)CC2)cc1 (stereo not given)	-5%	6%	-8%	45µM*	1	-10%

From PubChem
